Measurements reported in ChEMBL document CHEMBL3433997, “St. Jude Leishmania screening dataset” (2016).
Values joined by “and” are separate entries in the source; they are usually repeats but may differ in a detail not shown here. Identical values can stand only once.

What follows are molecules tested against Glucose transporter (Leishmania mexicana) (UniProt O61059) (assay: ST_JUDE_LEISH: Cytotoxicity at 2uM final concentration against transgenic Leishmania Mexicana promastigotes LmGT2 that are glucose transport deficient and complemented with the L. Mexicana glucose transporter 2. Activity is measured by DNA content using SYBR green in vitro).
Format: functional

Point of comparison: N#Cc1cc(C(=O)c2cc(Br)ccc2O)cn(-c2cc(Cl)cc(Cl)c2)c1=O, inhibition -3.61%. Against it:
- O=C(Nc1cccc(CN2CCCN(Cc3ccc(O)cc3)CC2)c1)c1ccc(Br)cc1 — higher, 3.89%
- CN1CCC(Oc2ccc(Nc3nccc(NCC(O)c4ccccc4)n3)cc2Cl)CC1 (stereo not given) — lower, -6.09%
- CCN(CC)CCCC(C)Nc1c2ccccc2nc2c1ccc1ccccc12 (stereo not given) — higher, 7.76%
- C[C@H]1CN(Cc2cccc(-c3cc(CNC(=O)c4cccc(CC5CCN(C)CC5)c4)ccc3F)c2)CCN1C — higher, -3.42%
- CCc1cn2c3c(cc(C(=O)N[C@@H](Cc4ccccc4)[C@H](O)CNC4CCOCC4)cc13)N(C(C)C)S(=O)(=O)CC2 — higher, 0.93%
- CC(C)(C)c1ccc(NC(=O)c2ccc(CN3CCCN(Cc4cccc(Cl)c4)CC3)cc2)cc1 — higher, 1.91%
- CO/C(=C\C=C\c1cc2cc(Cl)c(Cl)cc2[nH]1)C(=O)NC1CC2CCCC(C1)N2C (stereo not given) — higher, 5.12%
- O=C(c1ccc(O)c(-c2cc(Cl)cc(Cl)c2)c1)N1CCCC1 — higher, -0.96%
- Cc1ccc(S(=O)(=O)NC2CCN(c3ccnc4cc(Cl)ccc34)C2)cc1 (stereo not given) — higher, 4.19%
- Cc1ccccc1NC(=S)NC1CCN(CCCCCNC(=O)/C=C/c2ccc(Cl)c(Cl)c2)CC1 — higher, 2.71%
- CCCCCCCC1CCN(C[C@H](O)c2ccnc3ccc(OC)cc23)CC1 — higher, 2.08%
- CCn1cnc2c(N3CCCCS3(=O)=O)cc(C(=O)N[C@@H](Cc3ccccc3)[C@H](O)CNC3CCOCC3)cc21 — higher, 3.34%
- Cc1ccc(C(=O)Nc2ccc(C)c(OC3CCN(CCC(C)C)C3)c2)cc1 (stereo not given) — higher, 5.85%

In the case of O=C(NCCCCN1CCCC2c3ccc(O)cc3CCC21)c1ccc(-c2ccccc2)cc1 (stereo not given), the inhibition is reported as 0.13% and -0.76%.
